Assay results: ChEMBL document CHEMBL4513216, “Probing the Open Global Health Chemical Diversity Library for Multistage-Active Starting Points for Next-Generation Antimalarials” (ACS Infect Dis, 2020)
Screen size: about 69,000 compounds; about 8,600 (12%) showed an effect of 50% or more. Shown is part of a subset that was picked to be rich in strong results.

These compounds were tested on Plasmodium berghei (assay: Screen against P. berghei liver stage (PbLuc), transformed with Luciferase, at 10uM). Settings: tested at 10 uM.
Type: functional, HepG2

Row | Structure (SMILES) | INHIBITION [%]
1 | NC(=O)C1Cn2ccnc2C2(CCN(C(=O)NC3CCCC3)CC2)O1 (stereo unspecified) | 0.453
2 | CCC(CO)NCc1ccc(-c2ccc(F)cc2)o1 (stereo unspecified) | 14.4
3 | CCc1ncc(C(=O)N(CCOC)Cc2nccs2)cn1 | 50.5
4 | COCCOc1ccnc(-c2noc([C@@H]3CCCN3CC(C)C)n2)c1 | -15.6
5 | CC(C)c1ccc(CCC(=O)N2CCOCC2c2ncon2)cc1 (stereo unspecified) | -3.2
6 | CS(=O)(=O)NCc1nnc2n1CCN(Cc1cccs1)CC2 | 34.6
7 | O=c1c(NCc2ccncc2)c(NCC(O)CN2CCOCC2)c1=O (stereo unspecified) | 50.8
8 | O=C(c1cscn1)N1CCn2cnc(COCC3CC3)c2C1 | -6.23
9 | Cc1cc(N2CCC(c3ncc[nH]3)CC2)c2ccccc2n1 | 41.6
10 | CN(Cc1ccsc1)C(=O)CN1CCCCC1Cn1cccn1 (stereo unspecified) | -96.9
11 | Cc1ccnc(N2C[C@H]3CC[C@@H](C2)N(CC2CCC2)C3=O)n1 | -4.35
12 | CN(Cc1nnc(C2CC2)n1C)C1CCN(Cc2nccn2C)C1 (stereo unspecified) | 21.6
13 | CC(C)N1C(=O)C[C@H]2[C@@H]1CCN2C(=O)c1ccco1 | 53.9
14 | CC(=O)N1[C@H](CN(C)C)C[C@@H]2CN(C(=O)c3cncc(C)c3)CC[C@@H]21 | 23.5
15 | O=C(OCc1ccccc1)c1cccc(NC(=O)C2COCCO2)c1 (stereo unspecified) | 7.44
16 | CC(C)(C)n1nc(C(=O)NCC2(C(N)=O)CCOCC2)cc1C1CC1 | 21.7
17 | Cc1[nH]c(=O)[nH]c(=O)c1CN1CCCC(CCc2ccccc2F)C1 (stereo unspecified) | 19.7
18 | Cn1c2c(c(=O)n1C)CN(C(=O)c1ccncc1F)CCC2 | 25.8
19 | O=C1CSc2ccccc2N1Cc1noc(C2CCCO2)n1 (stereo unspecified) | 7.6
20 | Cc1ccc(S(=O)(=O)n2ccc(C(=O)NCC(F)(F)F)c2)cc1 | 53.8
21 | c1cnc(NCc2nnn3c2CN(Cc2ccsc2)CCC3)nc1 | 39.8
22 | CC(c1ccccc1)n1cc2nc(N(C)C)[nH]cc-2c1=O (stereo unspecified) | 15.7
23 | Cc1n[nH]cc1CNc1ccc2c(c1)N(C(=O)OC(C)(C)C)CCC2 | 31.8
24 | COCCC(=O)N1C[C@H]2CCC[C@@]2(COC)C1 | 24.6

Row | Structure (SMILES) | INHIBITION [%]
25 | Cc1nc(-c2ccccc2)sc1CNC(=O)c1ccc(=O)n(C)c1 | 39.6
26 | COc1cc(-c2ccc(F)c3c2OC(CN)C3)cc(OC)c1OC (stereo unspecified) | 31.9
27 | O=C(CC1CCCC1)NCCS(=O)(=O)N1CCN(c2ccccc2)CC1 | -16.4
28 | CC1CN(C(=O)c2cnn(-c3ccccn3)c2C(C)C)CC(C)(C)O1 (stereo unspecified) | 51.5
29 | O=C(C1CCOC1)N1C[C@H]2CN(c3ccccc3)C(=O)[C@H]2C1 (stereo partly specified) | 52.6
30 | COCc1cn(C2CCN(CCC(C)c3ccccc3)CC2)nn1 (stereo unspecified) | 55.7
31 | O=C(CC1CCCC1)N1CCn2cc(Cn3cccn3)nc2C1 | 31.1
32 | CCOC1CC2(CCN(Cc3cccn3C)CC2)C1 | 29
33 | NC(=O)CN1CC[C@@]2(O)CCCC[C@H]2[C@@H]1c1ccc2c(c1)OCO2 | 17.6
34 | c1cncc(COCc2nnc3n2CCN(CC2CC2)C3)c1 | -15.7
35 | Cc1nc(CN(C)Cc2csc(-c3cccs3)n2)co1 | 15.7
36 | Cc1cc(-c2cc(C3CCOC3)c(C#N)c(N)n2)ccc1Cl (stereo unspecified) | 23.9
37 | O=C(c1ccc(NCc2cccc(F)c2)cc1)N1CCCC1 | -16.1
38 | Cc1nc(CN2CCCC(Nc3ncnc4ccccc34)C2)no1 (stereo unspecified) | 90.2
39 | O=C1CCC(=O)N1CCN1CCN(c2cc(F)ccc2F)CC1 | 79.1
40 | O=C(Cc1cccs1)Nc1cnn(C2CCOC2)c1 (stereo unspecified) | 5.91
41 | Cn1ncc2c(NC3CCCN(C(=O)C4CC4)C3)nc(C(C)(C)C)nc21 (stereo unspecified) | 62.9
42 | CCSCCNC(=O)c1cnc(-c2ccccc2)nc1O | 40.3
43 | CCN1CCN(C2CCN(C(C(N)=O)c3ccccc3)CC2)C1=O (stereo unspecified) | 61.1
44 | N#Cc1cccnc1OC1CCN(S(=O)(=O)c2ccc(F)c(Cl)c2)CC1 | 64.3
45 | Cc1cc(CNC(=O)CCCN2CCCCC2)n(C)n1 | 73.6
46 | CC(C)N1CCC[C@H]1C(=O)NCC1CCN(c2cnn(C)c(=O)c2)CC1 | 15.1
47 | COc1ccc(C2c3c(N)nc(SC)nc3N=C3CCCC(=O)C32)cc1 (stereo unspecified) | 21.7
48 | CSc1ccccc1C(C(=O)O)N(C)CC1CCOCC1 (stereo unspecified) | -0.27

Row | Structure (SMILES) | INHIBITION [%]
49 | Cc1noc(C)c1-c1ccnc(C2CCN(S(=O)(=O)N(C)C)CC2)c1 | 35.2
50 | CCCC(=O)N1CCCCC1C(=O)Nc1ccc(-c2nnc[nH]2)cc1 (stereo unspecified) | 16.8
51 | CN(C)CCOCc1nnc2n1CCN(Cc1ccc(F)cc1)CC2 | 69.8
52 | CC(=O)N1[C@H](Cn2cncn2)C[C@@H]2CN(CC3CC3)CC[C@@H]21 | -1.83
53 | COc1ccc(-n2cccn2)c(CN2CCC3(CCCNC3)C2)c1 (stereo unspecified) | 13
54 | CC(=O)N1CCCC(c2cnc(-c3c(C)nn(C)c3C)cn2)C1 (stereo unspecified) | 47.8
55 | Cc1noc(C)c1CCC(=O)N1CCOCC1CCc1cnccn1 (stereo unspecified) | 25.8
56 | O=C1CCCC2=C1C(c1ccco1)C1C(=O)NN=C1N2 (stereo unspecified) | 36.3
57 | CCc1cccc(OCCCN(C)C(=O)CN2CCNC2=O)c1 | 17
58 | Cc1ccc(S(=O)(=O)c2ncccc2CN2CCOCC2)cc1 | 37.8
59 | O=C(C1CC1)N1CC2(CCNCC2)c2cc(F)ccc21 | -12.2
60 | CC(C)Nc1nc(-c2ccccc2)nc2c1CCN(C(=O)CC#N)CC2 | 72
61 | CN(C)C(=O)CO[C@@H]1CC[C@H]2[C@H]1OCCN2c1ncccn1 | 20.1
62 | Cc1c(CN2CCOCC2)c(O)n(CCc2ccccc2)c(=O)c1C#N | 6
63 | Cc1nc(CN2CCCC(NCc3sccc3C)C2)no1 (stereo unspecified) | 48.4
64 | Cc1nc(CN2CCC(N(C)Cc3noc(C(C)C)n3)C2)oc1C (stereo unspecified) | 11.4
65 | CN(CCN1CCOC1=O)CC(=O)Nc1ccc(Cl)c(Cl)c1 | 37.8
66 | COc1cc(C(=O)N2CCCC(c3cc(C)[nH]n3)C2)ccc1C (stereo unspecified) | 24
67 | CC(=O)NCCNC(=O)NCc1ccc(-n2ccc(C(F)(F)F)n2)cc1 | -12.1
68 | COc1ccc(CC(=O)NC(CC(=O)O)c2ccc(F)cc2)cc1OC (stereo unspecified) | 29
69 | Cc1nn(C)c2ncnc(N(C)CC3CCN(CC(C)C)C3)c12 (stereo unspecified) | 36.3
70 | COCCN1CCN(Cc2nccs2)[C@H]2CS(=O)(=O)C[C@H]21 | 55.7
71 | Cc1ccc(CN2CCC(NC(=O)c3scnc3C)CC2)cc1 | 40.9
